Tests used:
Assay in all cases: log2 ratio of Biotin-Ahx-Ub-VS probe labelling (fragment/DMSO); higher = less target engagement (more negative = stronger competition), active = hit call of the paper (q ≤ 0.05, log2 ratio ≤ -1)
Conditions in all cases: compound concentration: 200 uM; treatment time: 3 h
USP34 = USP34 (UniProt Q70CQ2)
How it was run: (§1)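 The table lists average log2 ratios of fragment over vehicle, from an unpaired t-test on global-median-normalised Spectronaut label-free quantities. Proteins with ≥2 unique peptides were used. Samples were HEK293T lysate (495 µg) treated in triplicate with fragment at 200 µM or vehicle for 3 h, then with Biotin-Ahx-Ub-VS (0.5 µM final) for 1 h, with labelled DUBs NeutrAvidin-enriched and run by diaPASEF LC-MS/MS.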

USP36 = biological target: T1, USP36 (UniProt Q9P275)
T1 sequence (whole entry): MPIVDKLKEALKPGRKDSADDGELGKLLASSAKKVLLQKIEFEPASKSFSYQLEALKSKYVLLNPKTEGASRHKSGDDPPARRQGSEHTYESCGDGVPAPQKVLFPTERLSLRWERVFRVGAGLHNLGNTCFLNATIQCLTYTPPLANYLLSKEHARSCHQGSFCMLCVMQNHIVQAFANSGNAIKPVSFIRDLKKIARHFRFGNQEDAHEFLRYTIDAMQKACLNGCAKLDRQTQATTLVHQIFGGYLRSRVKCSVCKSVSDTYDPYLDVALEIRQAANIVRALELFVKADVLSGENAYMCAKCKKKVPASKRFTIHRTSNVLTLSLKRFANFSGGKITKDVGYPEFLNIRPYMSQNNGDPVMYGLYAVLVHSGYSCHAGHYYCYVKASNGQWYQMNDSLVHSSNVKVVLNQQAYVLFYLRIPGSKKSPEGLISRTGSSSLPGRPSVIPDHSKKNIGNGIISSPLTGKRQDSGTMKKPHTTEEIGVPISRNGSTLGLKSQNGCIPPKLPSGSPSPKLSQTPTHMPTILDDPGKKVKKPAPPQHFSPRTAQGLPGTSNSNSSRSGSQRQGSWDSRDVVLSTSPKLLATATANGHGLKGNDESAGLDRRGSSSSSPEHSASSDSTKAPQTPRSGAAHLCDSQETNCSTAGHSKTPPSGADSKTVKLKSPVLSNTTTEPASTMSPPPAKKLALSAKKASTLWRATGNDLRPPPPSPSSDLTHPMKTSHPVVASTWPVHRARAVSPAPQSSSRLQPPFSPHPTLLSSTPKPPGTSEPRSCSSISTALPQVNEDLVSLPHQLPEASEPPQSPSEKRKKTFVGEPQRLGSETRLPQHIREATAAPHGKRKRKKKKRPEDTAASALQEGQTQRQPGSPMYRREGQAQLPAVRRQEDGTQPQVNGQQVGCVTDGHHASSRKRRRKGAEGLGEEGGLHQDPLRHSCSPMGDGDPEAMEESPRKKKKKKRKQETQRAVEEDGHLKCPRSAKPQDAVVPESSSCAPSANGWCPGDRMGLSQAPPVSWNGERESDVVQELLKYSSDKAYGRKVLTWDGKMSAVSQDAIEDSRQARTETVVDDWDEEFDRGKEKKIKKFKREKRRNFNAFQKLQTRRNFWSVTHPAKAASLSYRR
How it was run: as §1

USP38 = biological target: T2, USP38 (UniProt Q8NB14)
T2 sequence (whole entry): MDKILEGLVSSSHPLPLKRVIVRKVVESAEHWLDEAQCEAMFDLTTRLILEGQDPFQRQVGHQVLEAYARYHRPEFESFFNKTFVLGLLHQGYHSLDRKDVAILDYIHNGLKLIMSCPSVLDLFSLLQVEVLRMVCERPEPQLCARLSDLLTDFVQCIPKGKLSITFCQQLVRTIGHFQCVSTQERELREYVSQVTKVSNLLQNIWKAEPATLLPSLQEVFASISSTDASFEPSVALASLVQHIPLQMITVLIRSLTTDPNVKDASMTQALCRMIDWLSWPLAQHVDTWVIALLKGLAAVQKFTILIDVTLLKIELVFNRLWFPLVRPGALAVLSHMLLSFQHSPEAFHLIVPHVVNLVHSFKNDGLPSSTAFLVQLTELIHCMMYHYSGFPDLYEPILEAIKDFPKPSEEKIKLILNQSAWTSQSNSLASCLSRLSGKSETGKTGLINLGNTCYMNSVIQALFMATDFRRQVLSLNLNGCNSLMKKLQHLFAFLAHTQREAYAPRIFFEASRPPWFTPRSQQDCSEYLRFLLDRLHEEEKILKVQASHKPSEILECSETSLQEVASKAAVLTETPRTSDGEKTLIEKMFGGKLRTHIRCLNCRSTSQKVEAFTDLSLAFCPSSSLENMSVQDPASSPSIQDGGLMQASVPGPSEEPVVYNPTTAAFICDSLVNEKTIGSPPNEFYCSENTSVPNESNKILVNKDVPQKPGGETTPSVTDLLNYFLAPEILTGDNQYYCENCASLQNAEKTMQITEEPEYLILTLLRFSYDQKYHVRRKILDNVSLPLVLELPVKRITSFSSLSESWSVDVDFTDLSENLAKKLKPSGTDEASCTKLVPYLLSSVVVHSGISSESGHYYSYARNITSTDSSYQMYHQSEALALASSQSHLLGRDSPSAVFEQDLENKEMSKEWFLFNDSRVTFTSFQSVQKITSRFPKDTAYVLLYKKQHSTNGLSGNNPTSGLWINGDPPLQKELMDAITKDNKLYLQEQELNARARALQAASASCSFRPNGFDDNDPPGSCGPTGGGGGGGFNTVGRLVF
How it was run: as §1

USP39 = biological target: T3, USP39 (UniProt Q53GS9)
T3 sequence (whole entry): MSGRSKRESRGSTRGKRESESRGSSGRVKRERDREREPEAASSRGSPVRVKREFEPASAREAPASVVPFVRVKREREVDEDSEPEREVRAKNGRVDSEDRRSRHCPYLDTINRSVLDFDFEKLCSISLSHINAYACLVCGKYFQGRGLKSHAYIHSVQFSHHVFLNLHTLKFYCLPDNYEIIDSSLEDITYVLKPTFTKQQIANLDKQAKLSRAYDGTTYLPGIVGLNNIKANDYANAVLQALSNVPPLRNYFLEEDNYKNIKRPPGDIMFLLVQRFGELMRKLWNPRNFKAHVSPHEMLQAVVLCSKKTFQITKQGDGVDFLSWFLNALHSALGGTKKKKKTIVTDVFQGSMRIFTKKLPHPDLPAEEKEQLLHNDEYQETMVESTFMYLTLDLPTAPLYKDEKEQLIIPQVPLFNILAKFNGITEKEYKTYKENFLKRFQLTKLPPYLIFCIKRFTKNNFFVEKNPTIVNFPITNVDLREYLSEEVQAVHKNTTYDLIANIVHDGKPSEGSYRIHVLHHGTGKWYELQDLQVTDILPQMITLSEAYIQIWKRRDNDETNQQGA
How it was run: as §1

USP4 = biological target: T4, USP4 (UniProt Q13107)
T4 sequence (whole entry): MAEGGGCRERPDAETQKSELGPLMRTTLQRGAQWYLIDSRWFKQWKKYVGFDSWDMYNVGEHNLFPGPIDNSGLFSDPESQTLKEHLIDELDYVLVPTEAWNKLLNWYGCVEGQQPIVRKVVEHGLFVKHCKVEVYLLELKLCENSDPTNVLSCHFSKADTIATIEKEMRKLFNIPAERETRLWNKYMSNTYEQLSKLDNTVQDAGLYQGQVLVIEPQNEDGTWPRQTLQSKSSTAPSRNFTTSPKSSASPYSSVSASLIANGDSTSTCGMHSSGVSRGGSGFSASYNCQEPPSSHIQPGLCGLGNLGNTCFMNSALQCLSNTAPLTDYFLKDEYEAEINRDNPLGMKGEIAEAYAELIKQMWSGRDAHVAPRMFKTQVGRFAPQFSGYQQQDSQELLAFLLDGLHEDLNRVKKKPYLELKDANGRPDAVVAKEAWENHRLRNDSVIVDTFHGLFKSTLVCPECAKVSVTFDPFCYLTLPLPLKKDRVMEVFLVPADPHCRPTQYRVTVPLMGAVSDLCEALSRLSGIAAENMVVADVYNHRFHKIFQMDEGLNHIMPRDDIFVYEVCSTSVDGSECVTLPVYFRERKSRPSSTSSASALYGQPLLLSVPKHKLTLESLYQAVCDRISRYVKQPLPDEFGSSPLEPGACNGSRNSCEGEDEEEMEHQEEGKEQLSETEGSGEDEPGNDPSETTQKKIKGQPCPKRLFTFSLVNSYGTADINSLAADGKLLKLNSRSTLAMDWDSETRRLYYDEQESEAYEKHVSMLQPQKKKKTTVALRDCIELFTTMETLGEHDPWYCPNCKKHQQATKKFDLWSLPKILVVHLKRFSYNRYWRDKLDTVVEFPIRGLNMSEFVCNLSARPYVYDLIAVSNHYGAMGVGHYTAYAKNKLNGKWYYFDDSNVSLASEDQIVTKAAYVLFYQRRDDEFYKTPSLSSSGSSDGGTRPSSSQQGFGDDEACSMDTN
How it was run: as §1

Measured: log2 ratio of Biotin-Ahx-Ub-VS probe labelling

USP34, sequence (Q70CQ2 whole entry, the tested form may be a part): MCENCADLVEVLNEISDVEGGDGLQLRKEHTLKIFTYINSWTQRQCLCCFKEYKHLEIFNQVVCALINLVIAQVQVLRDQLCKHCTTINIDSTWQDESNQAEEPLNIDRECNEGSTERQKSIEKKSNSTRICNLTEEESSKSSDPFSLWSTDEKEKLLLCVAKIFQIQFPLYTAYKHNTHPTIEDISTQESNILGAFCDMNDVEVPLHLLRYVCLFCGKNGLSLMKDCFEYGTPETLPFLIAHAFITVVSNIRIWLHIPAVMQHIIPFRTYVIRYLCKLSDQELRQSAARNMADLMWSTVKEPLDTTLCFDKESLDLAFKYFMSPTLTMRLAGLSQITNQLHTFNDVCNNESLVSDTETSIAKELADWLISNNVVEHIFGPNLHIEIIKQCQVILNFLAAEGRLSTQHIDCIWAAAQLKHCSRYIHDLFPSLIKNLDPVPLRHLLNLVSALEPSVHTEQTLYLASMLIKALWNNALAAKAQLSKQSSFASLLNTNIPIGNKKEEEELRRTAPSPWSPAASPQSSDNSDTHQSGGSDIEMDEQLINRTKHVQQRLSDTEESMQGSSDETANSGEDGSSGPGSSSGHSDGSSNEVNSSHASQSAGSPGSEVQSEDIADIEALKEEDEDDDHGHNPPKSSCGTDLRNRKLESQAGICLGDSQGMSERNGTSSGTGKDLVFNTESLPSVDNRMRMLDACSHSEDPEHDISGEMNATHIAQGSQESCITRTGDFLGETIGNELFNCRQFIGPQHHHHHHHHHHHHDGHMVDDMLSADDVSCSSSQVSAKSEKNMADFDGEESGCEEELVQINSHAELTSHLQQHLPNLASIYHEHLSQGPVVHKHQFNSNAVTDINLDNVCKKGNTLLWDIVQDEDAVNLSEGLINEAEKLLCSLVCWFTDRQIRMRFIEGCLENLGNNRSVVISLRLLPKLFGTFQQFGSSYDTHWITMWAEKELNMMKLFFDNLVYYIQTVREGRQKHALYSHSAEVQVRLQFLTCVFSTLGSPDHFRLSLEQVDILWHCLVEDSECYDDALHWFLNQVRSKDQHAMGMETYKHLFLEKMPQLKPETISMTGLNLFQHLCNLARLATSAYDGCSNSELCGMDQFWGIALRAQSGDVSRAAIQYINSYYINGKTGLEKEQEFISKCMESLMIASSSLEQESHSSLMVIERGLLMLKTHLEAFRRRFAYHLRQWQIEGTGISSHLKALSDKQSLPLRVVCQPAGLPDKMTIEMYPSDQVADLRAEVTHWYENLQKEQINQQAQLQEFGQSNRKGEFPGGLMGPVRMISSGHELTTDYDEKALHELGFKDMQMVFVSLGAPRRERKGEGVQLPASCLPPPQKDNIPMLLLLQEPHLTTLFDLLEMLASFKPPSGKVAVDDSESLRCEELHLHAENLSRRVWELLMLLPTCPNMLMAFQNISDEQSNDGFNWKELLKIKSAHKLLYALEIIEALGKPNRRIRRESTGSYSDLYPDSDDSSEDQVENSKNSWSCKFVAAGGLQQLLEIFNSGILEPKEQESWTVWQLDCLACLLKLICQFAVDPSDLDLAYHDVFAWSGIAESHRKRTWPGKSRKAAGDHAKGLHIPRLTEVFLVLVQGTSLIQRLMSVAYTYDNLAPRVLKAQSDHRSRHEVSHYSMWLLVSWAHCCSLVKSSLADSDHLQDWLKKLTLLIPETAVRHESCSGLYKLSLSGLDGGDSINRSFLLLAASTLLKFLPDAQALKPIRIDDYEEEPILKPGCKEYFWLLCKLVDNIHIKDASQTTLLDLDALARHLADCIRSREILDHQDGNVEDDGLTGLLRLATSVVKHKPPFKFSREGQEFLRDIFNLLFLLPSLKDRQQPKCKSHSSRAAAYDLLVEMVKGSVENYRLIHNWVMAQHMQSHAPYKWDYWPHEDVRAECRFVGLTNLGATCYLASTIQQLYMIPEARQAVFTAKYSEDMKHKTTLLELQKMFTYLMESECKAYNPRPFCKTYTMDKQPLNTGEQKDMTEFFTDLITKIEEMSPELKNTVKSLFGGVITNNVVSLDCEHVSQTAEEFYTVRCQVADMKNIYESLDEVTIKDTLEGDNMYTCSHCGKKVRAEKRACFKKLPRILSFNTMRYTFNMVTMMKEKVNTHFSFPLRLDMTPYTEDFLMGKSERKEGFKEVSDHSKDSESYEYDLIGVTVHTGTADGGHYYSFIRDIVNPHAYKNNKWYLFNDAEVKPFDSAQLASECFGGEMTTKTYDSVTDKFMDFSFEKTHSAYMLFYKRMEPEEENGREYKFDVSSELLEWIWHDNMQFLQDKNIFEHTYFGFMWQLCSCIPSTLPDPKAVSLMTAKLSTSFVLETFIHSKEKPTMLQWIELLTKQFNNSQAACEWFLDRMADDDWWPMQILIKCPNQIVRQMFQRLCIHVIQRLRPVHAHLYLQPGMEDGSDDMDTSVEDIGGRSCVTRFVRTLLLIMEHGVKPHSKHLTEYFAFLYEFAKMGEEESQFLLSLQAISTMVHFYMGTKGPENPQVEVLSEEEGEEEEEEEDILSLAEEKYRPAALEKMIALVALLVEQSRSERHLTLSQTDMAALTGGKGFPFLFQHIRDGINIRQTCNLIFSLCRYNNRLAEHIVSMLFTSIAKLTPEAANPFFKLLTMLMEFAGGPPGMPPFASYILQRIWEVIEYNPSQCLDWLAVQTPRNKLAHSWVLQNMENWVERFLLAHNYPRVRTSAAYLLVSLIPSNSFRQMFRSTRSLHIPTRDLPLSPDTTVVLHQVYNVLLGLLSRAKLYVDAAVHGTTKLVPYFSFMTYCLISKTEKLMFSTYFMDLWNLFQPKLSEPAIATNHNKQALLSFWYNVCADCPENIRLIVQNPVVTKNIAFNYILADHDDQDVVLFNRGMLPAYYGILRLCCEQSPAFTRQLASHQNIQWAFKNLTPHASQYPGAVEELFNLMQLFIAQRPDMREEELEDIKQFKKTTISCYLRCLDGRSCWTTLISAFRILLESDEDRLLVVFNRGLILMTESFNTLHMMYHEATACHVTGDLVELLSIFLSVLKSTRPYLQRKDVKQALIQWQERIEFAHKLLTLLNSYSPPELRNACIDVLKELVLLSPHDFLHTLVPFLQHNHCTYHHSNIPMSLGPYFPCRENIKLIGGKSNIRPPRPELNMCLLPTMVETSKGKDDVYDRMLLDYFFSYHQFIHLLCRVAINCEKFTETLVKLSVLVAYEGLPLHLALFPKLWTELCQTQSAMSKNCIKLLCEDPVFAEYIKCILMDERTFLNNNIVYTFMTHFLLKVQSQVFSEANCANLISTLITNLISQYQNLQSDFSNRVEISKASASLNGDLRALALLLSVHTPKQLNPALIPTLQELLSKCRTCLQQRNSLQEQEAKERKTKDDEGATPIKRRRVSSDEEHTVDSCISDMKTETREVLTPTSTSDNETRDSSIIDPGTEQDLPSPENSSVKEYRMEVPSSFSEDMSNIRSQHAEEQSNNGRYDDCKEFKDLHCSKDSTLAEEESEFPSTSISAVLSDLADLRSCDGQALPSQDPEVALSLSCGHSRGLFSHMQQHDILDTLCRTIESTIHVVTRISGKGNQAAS

Cc1c(NC(=O)CCl)c(=O)n(-c2ccccc2)n1C
inactive: USP34 -0.0386 | USP36 -0.0835 | USP38 -0.177 | USP39 -0.16 | USP4 0.0206

Source: the supplement of paper PMC11732987, “Enantioselective OTUD7B fragment discovery through chemoproteomics screening and high-throughput optimisation” (Communications Chemistry, 2025)
